PubChem BioAssay (Tox21)
Inconclusive results are not listed. The source made the active and inactive calls. Unless noted, calls come from the whole dose curve; as a rule, active = well fitted curve in the direction sought with a large enough effect in the repeat runs; inconclusive = weak or mixed curves; inactive = no such curve, though single readings can be large; an effect the other way counts as inactive or inconclusive.

Key:
[1] = qHTS assay to identify small molecule antagonists of the retinoid acid receptor (RAR) signaling pathway - cell viability counter screen (AID 1159551); note: nearly all actives have a fitted effect of over 35% in size
How it was run: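 ATP-based viability, C3RL4 cells, 6 h at 37 C with 1 uM final retinol co-added after compound; luminescence read 30 min post CellTiter-Glo, RT.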

[2] = qHTS assay to identify small molecule agonists of the retinoic acid receptor (RAR) signaling pathway (AID 1159553); note: potency is the fitted concentration of half-maximal effect
How it was run: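 Quantitative high-throughput format: the Tox21 10K library was tested on C3RL4 RARE-luciferase cells for 6 hr at 37 C and 5% CO2, with luminescence measured after a 30 min room-temperature reagent step.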

[3] = qHTS assay to identify small molecule antagonists of the estrogen related receptor (ERR) signaling pathway from Tox21 library - cell viability counter screen (AID 1224834); note: nearly all actives have a fitted effect of over 30% in size; note: potency is the fitted concentration of half-maximal effect
How it was run: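 Compounds in DMSO were pinned onto ERR cells that had been incubated for 6 h, and the plates were held at 37 C for 17.5 h. CellTiter-Fluor reagent was then added and fluorescence was measured after 30 min.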

[4] = qHTS assay to identify small molecule antagonists of the constitutive androstane receptor (CAR) signaling pathway - cell viability counter screen (AID 1224837); note: series mostly up to about 92 µM; nearly all actives have a fitted effect of over 45% in size
How it was run: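 Cells are seeded, rested 4 hr at 37 C/5% CO2, dosed with compound (15-point series) and 50 nM CITCO, incubated a further 23 hr, and then CellTiter-Fluor reagent is added before fluorescence is read. The line is HepG2 with stable hCAR and CYP2B6-2.2kb.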

[5] = target: Nuclear receptor subfamily 1 group I member 3 (Homo sapiens) (UniProt Q14994); assay: qHTS assay to identify small molecule antagonists of the constitutive androstane receptor (CAR) signaling pathway (AID 1224838);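 note: HepG2 cells stably expressing hCAR with CYP2B6 luciferase reporter stimulated by CITCO; nearly all actives have a fitted effect of over 40% in size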; note: potency is the fitted concentration of half-maximal effect
Sequence of Nuclear receptor subfamily 1 group I member 3 (Homo sapiens) (Q14994 whole entry, looked up): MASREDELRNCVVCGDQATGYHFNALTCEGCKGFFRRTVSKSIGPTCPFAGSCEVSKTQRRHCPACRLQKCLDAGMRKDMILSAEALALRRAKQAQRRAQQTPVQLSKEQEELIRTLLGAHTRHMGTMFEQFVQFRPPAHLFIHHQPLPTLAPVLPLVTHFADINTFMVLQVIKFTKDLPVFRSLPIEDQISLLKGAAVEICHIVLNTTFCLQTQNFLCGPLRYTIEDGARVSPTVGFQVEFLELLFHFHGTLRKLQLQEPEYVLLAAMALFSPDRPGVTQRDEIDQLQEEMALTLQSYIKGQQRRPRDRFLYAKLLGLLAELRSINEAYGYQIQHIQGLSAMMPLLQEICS
How it was run: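 Luminescence from a CYP2B6-2.2kb promoter reporter in hCAR-expressing HepG2 cells reflects CAR signaling. Cells received compounds at 15 concentrations and 50 nM CITCO (final), then incubated 24 h at 37 C/5% CO2.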

[6] = target: Nuclear receptor subfamily 1 group I member 3 (Homo sapiens) (UniProt Q14994); assay: qHTS assay to identify small molecule agonists of the constitutive androstane receptor (CAR) signaling pathway (AID 1224839); note: nearly all actives have a fitted effect of over 15% in size; note: potency is the fitted concentration of half-maximal effect;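 for activation: HepG2 cells stably carrying human CAR and a CYP2B6 luciferase reporter; series mostly up to about 92 µM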
How it was run: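 Using human hepatoma HepG2 cells engineered with hCAR and a CYP2B6-2.2kb reporter, 15-concentration compound series were incubated 24 h alongside PK11195 at 0.75 uM final, with luminescence quantified afterwards.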

[7] = qHTS assay to identify small molecule antagonists of the estrogen related receptor signaling pathway with the pleiotropic PPARgamma coactivator (PGC) from Tox21 10K library - cell viability counter screen (AID 1224840; active = well fitted cell-killing curve with a large enough effect in the repeat runs, not every such curve was filed as active; note: nearly all actives have a fitted effect of over 40% in size)
How it was run: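 Cell viability is measured by CellTiter-Fluor fluorescence in PGC/ERR cells that receive compounds after a 6-hour attachment period and are then incubated 17.5 hours at 37 C.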

[8] = qHTS assay to identify small molecule agonists of the RXR signaling pathway - cell viability counter screen (AID 1159529);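 note: HEK 293T cells carrying an RXR-alpha UAS beta-lactamase reporter; series mostly up to about 77 µM; nearly all actives have a fitted effect of over 50% in size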
How it was run: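 Viability read-out for the RXR-alpha agonist qHTS: luminescent CellTiter-Glo signal after 30 min at RT. HEK 293T bla reporter cells, 2% charcoal-stripped FBS, 16 hr compound incubation; tetraoctyl ammonium bromide as cytotoxic control.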

[9] = qHTS assay to identify small molecule agonists of the constitutive androstane receptor (CAR) signaling pathway - cell viability counter screen (AID 1224836); note: series mostly up to about 92 µM; nearly all actives have a fitted effect of over 45% in size
How it was run: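 Multiplexed viability check: HepG2-CYP2B6-hCAR cells, 15-point compound dosing, 0.75 uM PK11195 final, 23 h at 37 C, CellTiter-Fluor fluorescence.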

[10] = qHTS assay to identify small molecule antagonists of the estrogen related receptor signaling pathway with the pleiotropic PPARgamma coactivator (PGC) from Tox21 10K library (AID 1224841; call rule not given here; note: actives are mostly falling curves and most rising ones were filed inactive; nearly all actives have a fitted effect of over 50% in size; note: potency is the fitted concentration of half-maximal effect; for activity, negative = inhibition: series mostly up to about 92 µM)
How it was run: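 Cells stably carrying the PGC/ERR reporter, seeded at 2,000 per well, received pin-transferred compounds 6 h post-plating. Exposure lasted 18 h at 37 C. Signal: One-Glo luminescence.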

[11] = qHTS assay to identify small molecule agonists of the estrogen related receptor signaling pathway with the pleiotropic PPARgamma coactivator (PGC) from Tox21 10K library (AID 1224842); note: nearly all actives have a fitted effect of over 15% in size; note: potency is the fitted concentration of half-maximal effect
How it was run: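 PGC/ERR reporter cell line, 2,000 cells per well, incubated 6 h at 37 C before 23 nL compound in DMSO was added. After 18 h at 37 C, One-Glo luminescence read following 30 min at room temperature.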

[12] = target: Luciferin 4-monooxygenase (Photinus pyralis) (UniProt P08659); assay: qHTS assay to identify small molecule inhibitors of firefly luciferase (AID 1224835); note: nearly all actives have a fitted effect of over 25% in size; note: potency is the fitted concentration of half-maximal effect; for activity change, negative = inhibition: series mostly up to about 120 µM
Sequence of Luciferin 4-monooxygenase (Photinus pyralis) (P08659 whole entry, looked up): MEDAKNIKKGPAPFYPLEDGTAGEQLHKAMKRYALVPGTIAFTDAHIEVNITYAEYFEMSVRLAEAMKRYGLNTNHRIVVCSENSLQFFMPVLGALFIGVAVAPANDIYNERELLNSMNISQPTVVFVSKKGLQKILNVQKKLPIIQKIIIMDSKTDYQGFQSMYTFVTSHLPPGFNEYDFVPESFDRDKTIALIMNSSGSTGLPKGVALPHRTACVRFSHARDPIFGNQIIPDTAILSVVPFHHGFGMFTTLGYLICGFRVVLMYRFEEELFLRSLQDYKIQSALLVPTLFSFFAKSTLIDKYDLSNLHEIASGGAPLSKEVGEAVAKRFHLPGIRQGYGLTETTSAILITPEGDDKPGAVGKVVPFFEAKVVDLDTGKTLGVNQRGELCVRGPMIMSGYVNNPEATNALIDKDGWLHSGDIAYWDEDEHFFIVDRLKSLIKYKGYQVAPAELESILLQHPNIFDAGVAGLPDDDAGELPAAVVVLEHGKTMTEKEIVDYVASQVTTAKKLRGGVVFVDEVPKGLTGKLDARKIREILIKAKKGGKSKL
How it was run: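 Biochemical qHTS: compounds run as interplate titrations against purified firefly enzyme, with D-luciferin and ATP each at its KM concentration. Light output recorded by CCD imaging.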

[13] = qHTS assay to identify small molecule antagonists of the estrogen related receptor (ERR) signaling pathway - cell viability counter screen (AID 1224818);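 note: series mostly up to about 46 µM; viability measured after 17.5 h of compound exposure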
How it was run: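 Quantitative high-throughput viability counter screen in ERR cells. Compounds (DMSO) incubated 17.5 h at 37 C; read-out was CellTiter-Fluor fluorescence.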

[14] = qHTS assay to identify small molecule antagonists of the estrogen related receptor signaling pathway with the pleiotropic PPARgamma coactivator (PGC) cell viability counter screen (AID 1224822; note: series mostly up to about 46 µM)
How it was run: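 Cytotoxicity in the PGC/ERR cell line is assessed with CellTiter-Fluor, read as fluorescence intensity 30 min after reagent addition, following 17.5 h compound treatment at 37 C.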

[15] = qHTS assay to identify small molecule antagonists of the retinoic acid receptor (RAR) signaling pathway (AID 1159552; note: nearly all actives have a fitted effect of over 50% in size; note: potency is the fitted concentration of half-maximal effect)
How it was run: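 Using a RARE-driven luciferase construct in C3RL4 cells, retinol at 1 uM final provided the agonist stimulus while compounds were co-applied. After 6 hours at 37 C, luminescence was recorded to flag inhibitors of retinol signaling.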
% is set by controls: 0 for no effect and ±100 for the full control effect.

CC1(C)O[C@@H]2C[C@H]3[C@@H]4CCC5=CC(=O)CC[C@]5(C)[C@@]4(F)[C@@H](O)C[C@]3(C)[C@]2(C(=O)CCl)O1
inactive: outcome [1] | Potency [2] | Potency [3] | Potency [4] | Potency [5] | Potency [6] | Potency [7]

Cc1ccc([N+](=O)[O-])c(N)c1
inactive: Potency [8] | outcome [1] | Potency [9] | Potency [4] | Potency [5] | Potency [6] | Potency [7] | Potency [10] | Potency [11]

CCN(CC)CCOc1ccc(Cc2ccccc2)cc1
inactive: Potency [8] | outcome [1] | Potency [3] | Potency [12] | Potency [9] | Potency [4] | Potency [5] | Potency [6] | Potency [7]

CN(C)CC[C@@H](c1ccc(Cl)cc1)c1ccccn1
inactive: Potency [8] | outcome [1] | outcome [13] | outcome [14] | Potency [3] | Potency [9] | Potency [4] | Potency [7]

CCCC1CCC(=O)O1 (configuration not stated)
inactive: Potency [8] | outcome [1] | Potency [3] | Potency [12] | Potency [9] | Potency [4] | Potency [5] | Potency [6] | Potency [7]

CCC(=O)O[C@]1(C(=O)SCF)[C@H](C)C[C@H]2[C@@H]3C[C@H](F)C4=CC(=O)C=C[C@]4(C)[C@@]3(F)[C@@H](O)C[C@@]21C
inactive: Potency [8] | outcome [1] | Potency [2] | Potency [3] | Potency [12] | Potency [4] | Potency [7] | Potency [10]

CN(CCCN1c2ccccc2CCc2ccccc21)CC(=O)c1ccc(Cl)cc1
inactive: outcome [1] | Potency [15] | Potency [3] | Potency [12] | Potency [9] | Potency [4] | Potency [5] | Potency [7]

CCCOc1ccc2c(c1)CC[C@@H]1[C@@H]2CC[C@]2(C)C(OC)CC[C@@H]12 (some centres not stated)
inactive: outcome [1] | Potency [15] | Potency [2] | Potency [3] | Potency [12] | Potency [9] | Potency [4] | Potency [5] | Potency [6] | Potency [7] | Potency [10] | Potency [11]

CN(C)C(=O)NC1(c2ccccc2)CCN(CCC[C@]2(c3ccc(Cl)c(Cl)c3)CCCN(C(=O)c3ccccc3)C2)CC1
inactive: activity change, negative = cytotoxicity [1] -1.37% [at 19 µM] | activity change, negative = inhibition [12] -2.4% [at 23.6 µM] | viability change, negative = cytotoxic [9] -28.7% [at 19 µM] | activity, negative = inhibition [5] -20.2% [at 19 µM] | activation [6] -6.21% [at 19 µM]

CCCCCCOc1ccc(N)cc1
active: Potency [2] 10.9 µM | Potency [6] 27.3 µM | Potency [11] 12.2 µM
inactive: outcome [1] | Potency [15] | Potency [9] | Potency [4] | Potency [5] | Potency [7] | Potency [10]

COc1ccc2nc(NC(=O)Nc3ccccc3)sc2c1
active: Potency [12] 0.389 µM | Potency [6] 10.6 µM
inactive: outcome [1] | Potency [9] | Potency [4] | Potency [7]

Cc1ccc(C=O)s1
inactive: outcome [1] | Potency [15] | Potency [3] | Potency [12] | Potency [9] | Potency [4] | Potency [5] | Potency [6] | Potency [7] | Potency [10] | Potency [11]

CCc1cc2cc(OC)c(OC)cc2c(Cc2ccccc2)n1
inactive: Potency [8] | Potency [2] | Potency [9] | Potency [4] | Potency [5] | Potency [7] | Potency [10] | Potency [11]

COc1cc2c(cc1N)oc1ccccc12
active: Potency [2] 12.5 µM | Potency [12] 36.3 µM | Potency [6] 31.3 µM
inactive: outcome [1] | Potency [15] | Potency [3] | Potency [9] | Potency [4] | Potency [7] | Potency [10]

CCCCOc1cc(C(=O)NCCN(CC)CC)c2ccccc2n1
inactive: outcome [1] | Potency [15] | Potency [2] | Potency [7]

CCOC(=O)COc1ccc2c(c1)CC(NCC(O)c1cccc(Cl)c1)CC2 (configuration not stated)
inactive: outcome [1] | Potency [15] | Potency [2] | Potency [12] | Potency [6] | Potency [10] | Potency [11]

CCC(=O)c1ccc2c(c1)N(CCCN(C)C)c1ccccc1S2
active: Potency [3] 26.6 µM
inactive: outcome [1] | Potency [2] | Potency [12] | Potency [9] | Potency [4] | Potency [5] | Potency [6]

NS(=O)(=O)c1cc(-c2nn[nH]n2)c(NCc2cccs2)cc1Cl
active: Potency [5] 23.7 µM
inactive: Potency [8] | outcome [1] | Potency [2] | Potency [12] | Potency [4] | Potency [6] | Potency [7]

CC(C)O
inactive: Potency [8] | outcome [1] | Potency [3] | Potency [12] | Potency [9] | Potency [4] | Potency [6] | Potency [7]

Cc1c(-c2ccccc2)oc2c(C(=O)OCCN3CCCCC3)cccc2c1=O
inactive: Potency [8] | outcome [1] | Potency [3] | Potency [12] | Potency [9] | Potency [4] | Potency [5] | Potency [6] | Potency [7]

CC[C@H]1CC[C@H](NCc2cc3c(cc2OC)[C@H]2C[C@H]2C(=O)N3C)[C@H](c2ccccc2)N1
inactive: Potency [8] | outcome [1] | Potency [12] | Potency [11]
active: Potency [15] 13.7 µM | Potency [10] 21.7 µM

CC(C)C1=CC2=CC[C@@H]3[C@](C)(CCC[C@@]3(C)C(=O)O)[C@H]2CC1
inactive: outcome [1] | Potency [15] | Potency [2] | Potency [9] | Potency [4] | Potency [5] | Potency [6] | Potency [7] | Potency [11]

CCN(CCCc1ccccc1)CCCc1ccccc1
inactive: outcome [1] | Potency [15] | Potency [2] | Potency [3] | Potency [9] | Potency [4] | Potency [7] | Potency [11]
